POLK inh: DNA polymerase kappa (human) inhibition. purified Pol kappa, fluorescent DNA synthesis assay, 10 min. Q9UBT6. 400,000 compounds, 0.53% hits. Potency, µM (highest dose often 107 µM), for inactives: at the top dose activity, negative = inhibition, actives largely listed as inhibitors; note: potency is the fitted concentration of half-maximal effect; % is set by controls: 0 for no effect and ±100 for the full control effect
Target sequence (Q9UBT6 whole entry, looked up): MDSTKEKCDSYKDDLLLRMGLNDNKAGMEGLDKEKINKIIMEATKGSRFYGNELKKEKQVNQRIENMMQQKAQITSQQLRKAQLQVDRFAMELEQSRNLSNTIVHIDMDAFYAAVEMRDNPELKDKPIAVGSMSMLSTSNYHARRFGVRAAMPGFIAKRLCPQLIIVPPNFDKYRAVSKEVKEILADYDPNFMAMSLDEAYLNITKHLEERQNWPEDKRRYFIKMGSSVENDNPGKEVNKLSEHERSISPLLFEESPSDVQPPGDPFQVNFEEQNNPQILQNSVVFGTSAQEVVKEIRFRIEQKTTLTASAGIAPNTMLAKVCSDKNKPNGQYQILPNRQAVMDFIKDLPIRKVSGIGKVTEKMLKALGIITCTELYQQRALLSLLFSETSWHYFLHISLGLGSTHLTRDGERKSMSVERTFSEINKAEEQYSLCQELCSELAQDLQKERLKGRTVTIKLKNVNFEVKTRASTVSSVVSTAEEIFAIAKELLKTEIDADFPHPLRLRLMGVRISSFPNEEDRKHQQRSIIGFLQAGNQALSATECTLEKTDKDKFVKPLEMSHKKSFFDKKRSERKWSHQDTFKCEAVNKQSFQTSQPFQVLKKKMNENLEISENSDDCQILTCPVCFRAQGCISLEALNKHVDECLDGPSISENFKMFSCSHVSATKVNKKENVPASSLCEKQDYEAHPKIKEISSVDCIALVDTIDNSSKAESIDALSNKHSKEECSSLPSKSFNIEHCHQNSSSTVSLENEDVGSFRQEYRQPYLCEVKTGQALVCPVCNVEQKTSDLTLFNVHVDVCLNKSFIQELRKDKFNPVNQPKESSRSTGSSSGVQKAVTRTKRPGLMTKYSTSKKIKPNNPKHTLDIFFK
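Activity was followed as the change in fluorescence between reads at 0 and 10 min after starting the reaction with 50 nM substrate. Beforehand, 10 nM polymerase had been preincubated with compound for 15 min at room temperature.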
Pol beta inh-1: DNA polymerase beta (human) inhibition | Pol beta primer extension/strand displacement, fluorescence kinetic | P06746 | AID 485314 | Potency, µM (series often up to 114 µM), for inactives: top-dose activity change, negative = inhibition, usual class: inhibitors | 340,000 compounds, 1.3% hits; note: potency is the fitted concentration of half-maximal effect; % is set by controls: 0 for no effect and ±100 for the full control effect
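Kinetic readout of DNA synthesis with strand displacement by Pol beta. Compound and 10 nM enzyme sit 15 min at room temperature; 50 nM substrate starts the reaction, read immediately and at 10 min.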
POLI inh: DNA polymerase iota (human) inhibition | Q9UNA4 | Potency, µM (doses to about 115 µM), without a hit: top-dose activity, negative = inhibition, hits mostly inhibitors | Pol iota fluorescent replication assay, 10 min | AID 588590 | 390,000 compounds, 1% hits; note: potency is the fitted concentration of half-maximal effect
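Pol iota at 10 nM preincubated 15 min with compounds at room temperature; reaction started with fluorescent substrate, 50 nM final. Fluorescence read kinetically at 0 and 10 min; buffer-only wells as negative control.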
Pol eta inh: blocks human DNA polymerase eta activity | Q9Y253 | recombinant Pol eta, fluorescent DNA replication assay | Potency, µM (series often up to 114 µM), inactives show at the top dose activity change, negative = inhibition, most hits filed as inhibitors | 390,000 compounds, 1.2% hits; note: potency is the fitted concentration of half-maximal effect; % is set by controls: 0 for no effect and ±100 for the full control effect
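Pol eta (10 nM) was preincubated with compounds for 15 min at room temperature, after which fluorescent replication substrate (50 nM final) was added to start the reaction. Fluorescence was read kinetically at 0 and 10 min.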
WRN helicase inh: blocks human WRN helicase; Q14191; WRN helicase unwinding, fluorescent forked duplex, kinetic; Potency, µM (titrated, usually from 114 µM), without a hit: at the highest dose activity change, negative = inhibition, hits mostly inhibitors; 360,000 compounds, 0.46% hits; AID 651768; note: potency is the fitted concentration of half-maximal effect; % is set by controls: 0 for no effect and ±100 for the full control effect; nearly all actives have a fitted effect of over 55% in size
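Kinetic red-fluorescence monitoring (525/598 nm) tracks WRN helicase activity after 100 nM fluorophore-quencher forked duplex and 2 mM ATP are added to 20 nM enzyme pretreated 15 min at room temperature with compound.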
Pol beta inh-2: Inhibitors of human DNA polymerase beta, hit validation | shares compounds with Pol beta inh-1 | Pol beta primer extension/strand displacement, fluorescence kinetic | Potency, µM, hits mostly inhibitors | 250 compounds, 87% hits | AID 540280; calls by dose curve; note: potency is the fitted concentration of half-maximal effect
Klenow inh: counter-screen for DNA polymerase beta inhibitors: Klenow fragment inhibition; shares compounds with Pol beta inh-1; Klenow exo- polymerase counter-screen, fluorescent DNA substrate; activity change, negative = inhibition, % at 57.1 µM; 250 tested, under 10 active; AID 540300
HIV RT counter: inhibits HIV-1 reverse transcriptase in counter-screen | shares compounds with Pol beta inh-1 | HIV-1 RT polymerase activity, counter-screen | activity % (negative = inhibition, positive = activation), % at 57.1 µM | 250 tested, under 10 active
POLB valid: DNA polymerase beta inhibition, radiolabeled validation; shares compounds with Pol beta inh-1; inhibition, % at 10 µM; radiolabeled primer extension gel assay, phosphorimager; AID 540325; 110 compounds, 91% hits;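 active = inhibition at 10 µM of 30% or more; inconclusive = no clear call, values can overlap the other calls; inactive = inhibition at 10 µM under 30%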
An asterisk follows results filed as active; ? = inconclusive; . = not tested or not shown; [ ] = remark or other dose. Compounds with a hit are over-represented: about 2.3% of the library has one in this group of screens. Unless noted, calls come from the whole dose curve; as a rule, active = well fitted curve in the direction sought with a large enough effect; inconclusive = small, poorly fitted or top-dose-only effect, or another doubt; inactive = no such curve, though single readings can be large; an effect the other way counts as inactive or inconclusive.

SMILES	POLK inh	Pol beta inh-1	POLI inh	Pol eta inh	WRN helicase inh	Pol beta inh-2	Klenow inh	HIV RT counter	others
CC(CCc1ccc(O)cc1)N1CCC(Oc2ccc(C(=O)N3CCCC3)cc2)CC1 (centres undefined)	-1.2%	?	20.0%	4.4%	-3.3%	.	.	.
O=C(O)C1CC=CCC1C(=O)Nc1ccc(F)c(F)c1 (centres undefined)	-11.9%	59.3%	9.6%	3.3%	-3.5%	.	.	.
CC1N(C)c2cc(NC(=O)c3ccco3)ccc2C1(C)C (centres undefined)	?	20µM*	?	?	50.1µM*	?	-36.4	-8.4
COC(=O)C1=CO[C@@H](O[C@H]2OC(CO)C(O)C(O)C2O)C2C1CC(O)C2C (some centres undefined)	-10.7%[60.1 µM]	.	.	.	.	.	.	.
CCc1ccc(-c2cc(C(=O)N/N=C/c3ccccn3)[nH]n2)cc1	-8.4%	-4.0%	124.7%	-17.2%	-0.2%	.	.	.
COc1ccc(C(=O)Nc2ccc3c(c2)C(=O)c2ccccc2C3=O)cc1OC	-10.2%	2.24µM*	-4.9%	?	-32.8%	22.4*	-15.1	23.0	POLB valid=70.3*
O=C(OCc1cc(=O)n2c(n1)sc1ccccc12)c1ccc2c(=O)n3c(nc2c1)CCC3	?	10µM*	?	?	-6.4%[11.6 µM]	12.6*	-17.2	26.8
CCN(CC)S(=O)(=O)c1ccc(N2CCOCC2)c(NC(=O)c2c3c(nc4ccccc24)CCC3)c1	?	8.91µM*	31.6µM*	35.5µM*	-25.6%	25.1*	-22.4	19.4	POLB valid=87.5*
O=C(COC(=O)c1ccccc1Oc1ccccc1)Nc1ccc(Br)cc1	6.3%	.	-10.0%	.	.	.	.	.
CCOC(=O)CSc1nc2sc3c(c2c(=O)[nH]1)CCCC3	2.7%	14.6%	16.3%	5.4%	-0.3%	.	.	.
Nc1ccc(C(=O)Nc2ccc3cc(S(=O)(=O)O)ccc3c2)cc1	-17.7%	.	1.6%	-28.9%	-27.4%	.	.	.
N[C@@H](CCCCNC(=O)CCCC[C@@H]1SC[C@H]2NC(=O)N[C@H]12)C(=O)O	7.4%[60.1 µM]	.	.	.	.	.	.	.
c1cnc2nc(-c3ccc4c(c3)OCO4)cn2c1	-15.6%	2.2%	46.4%	-8.3%	-3.5%	.	.	.
C(=C\c1ccnc2ccccc12)/c1ccc2ccccc2n1	-0.1%	.	27.6%	.	.	.	.	.
O=C(COC(=O)c1ccccc1Oc1ccccc1)NCc1ccco1	79.4µM*	20µM*	?	14.1µM*	?	35.5*	-4.2	?
CCOc1ccc(C(=O)Nc2ccc(NC(=O)c3ccccc3)c(C)c2)cc1[N+](=O)[O-]	-1.7%	20µM*	153.2%	-23.1%	-27.6%	17.8*	-2.6	41.6
Cc1nn(C)c2c1c(-c1ccccc1)cc(=O)n2Cc1ccc(F)cc1	0.0%	26.4%	-21.7%	-10.3%	.	.	.	.
CC(C)(C)c1ccc(C(=O)Nc2ccc(S(N)(=O)=O)cc2)cc1	-8.1%	25.8%	6.9%	-3.9%	-10.2%	.	.	.
CN(C)c1ccc(/C=C2\C=Nc3ccccc32)cc1	2.9%	.	16.8%	.	.	.	.	.
O=c1[nH]c(C(Cl)Cl)nc2sc3c(c12)CCN(Cc1ccccc1)C3	?	12.6µM*	?	39.8µM*	-35.9%	15.8*	-5.1	4.0
NS(=O)(=O)c1ccc(NC(=O)c2ccc(-c3ccccc3)cc2)cc1	?	14.1µM*	?	?	-27.5%	15.8*	-33.0	7.8
COC(=O)c1ccc(CSc2nc3scc(-c4cccs4)c3c(=O)[nH]2)o1	?	20µM*	?	?	?	31.6*	-9.0	21.7	POLB valid=97.8*
C=CCn1c(=NC(=O)c2sc3ccccc3c2Cl)sc2cc(S(N)(=O)=O)ccc21	?	8.91µM*	25.9%	?	-33.0%[57.1 µM]	14.1*	-9.2	44.3
O=[N+]([O-])c1cc(CN2CCOCC2)c2cccnc2c1O	?	2.51µM*	?	8.91µM*	-22.8%	4.47*	11.0	19.6
COc1ccccc1-c1nnc2n1N=C(c1ccc(O)c(O)c1)CS2	25.1µM*	3.98µM*	12.6µM*	8.91µM*	22.4µM*	25.1*	-21.7	-14.5	POLB valid=36.9*
SMILES	POLK inh	Pol beta inh-1	POLI inh	Pol eta inh	WRN helicase inh	Pol beta inh-2	Klenow inh	HIV RT counter	others
Cc1cc(C=O)cc(C)c1[N+](=O)[O-]	15.5%	.	0.8%	.	.	.	.	.
O=C(/C=C/Nc1ccc(S(=O)(=O)Nc2cnc3ccccc3n2)cc1)c1ccccc1	-13.2%	-7.9%	33.2%	-19.9%	-24.7%	.	.	.
COc1cc(NC(=O)c2nn(C)c3c2COc2ccccc2-3)cc(OC)c1OC	-0.7%	-28.7%	-16.1%	-18.1%	.	.	.	.
O=C(CSc1nnnn1-c1ccc(F)cc1)c1ccc(O)c(O)c1	?	12.6µM*	?	?	?	7.94*	-20.8	24.7
CCn1cc(S(=O)(=O)c2cc(C)cc(C)c2)c(=O)c2cc(F)c(N3CCN(c4ccccc4)CC3)cc21	6.5%	19.1%	39.9%	-3.7%	.	.	.	.
CCn1cc(C(=O)NCc2ccco2)c(=O)c2cc(F)c(N3CCN(C(=O)c4ccco4)CC3)cc21	?	14.1µM*	?	?	?	?	-36.0	33.4
O=C(Nc1nnc(SCc2c(Cl)cccc2Cl)s1)C1CC(=O)N(c2ccc3c(c2)OCCO3)C1 (centres undefined)	?	7.08µM*	15.8µM*	?	-19.1%[57.1 µM]	?	-23.3	4.2
CC(=O)Nc1ccc(S(=O)(=O)N2CCSC2c2ccco2)cc1 (centres undefined)	-6.0%	0.6%	111.2%	-9.3%	1.3%	.	.	.
O=C(Nc1nc(-c2ccco2)c(-c2ccco2)s1)C1CC(=O)N(c2ccc3c(c2)OCCO3)C1 (centres undefined)	20µM*	8.91µM*	7.94µM*	8.91µM*	12.6µM*	?	-26.0	-3.3	POLB valid=97.1*
CCCS(=O)(=O)N1CC(=O)N(c2ccccc2F)C(C)(C(=O)NC2CCCCCC2)C1 (centres undefined)	6.5%	34.0%	15.9%	13.1%	.	.	.	.
CCOc1ccc(C(=O)/C=C/Nc2ccc(S(=O)(=O)Nc3cc(C)nc(C)n3)cc2)cc1	-31.8%	8.91µM*	39.8µM*	?	-18.4%[57.1 µM]	35.5*	-36.4	0.6	POLB valid=69.2*
CC(C)NS(=O)(=O)c1cc(C(F)(F)F)ccc1/C=C/C(=O)O	13.0%	.	-2.6%	.	.	.	.	.
